In the library only some 2.2% were active in any assay of this set; here they are far more common.
MRP reversal: compounds reversing MRP-mediated drug resistance. actives 0.04% (n = 85,000). H69AR cells + 2 uM doxorubicin, CellTiter-Glo, 72 h. differential viability (reversal), % at 10 µM;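 active means viability drop by adding the cancer drug above about 55%, with treated viability meeting a 40% cutoff, limit read from the data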;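 further: larger differential means the compound sensitizes cells more to doxorubicin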
LYP act: increases human PTPN22 phosphatase activity. Q9Y2R2. recombinant LYP, DiFMUP fluorescence; 0 = plate median, 100 = signal doubled. activation, % at 2 µM. actives 0.11% (n = 96,000). AID 697;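 active means activation at 2 µM above a set limit, the mean plus 5 SD, cut at about 37% in these data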
PLAP act: activators of human placental alkaline phosphatase; AID 696; actives 1.2% (n = 96,000); activation fold at 20 µM; purified PLAP enzyme, luminescent substrate read-out; active compounds read high; in the data active means activation fold above about 2
FAK inh: blocks human focal adhesion kinase activity | Q05397 | biochemical FAK kinase activity assay | inhibition, %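 (tested at 7 µM)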 | actives 0.84% (n = 97,000) | AID 727
Target sequence (Q05397 whole entry, looked up): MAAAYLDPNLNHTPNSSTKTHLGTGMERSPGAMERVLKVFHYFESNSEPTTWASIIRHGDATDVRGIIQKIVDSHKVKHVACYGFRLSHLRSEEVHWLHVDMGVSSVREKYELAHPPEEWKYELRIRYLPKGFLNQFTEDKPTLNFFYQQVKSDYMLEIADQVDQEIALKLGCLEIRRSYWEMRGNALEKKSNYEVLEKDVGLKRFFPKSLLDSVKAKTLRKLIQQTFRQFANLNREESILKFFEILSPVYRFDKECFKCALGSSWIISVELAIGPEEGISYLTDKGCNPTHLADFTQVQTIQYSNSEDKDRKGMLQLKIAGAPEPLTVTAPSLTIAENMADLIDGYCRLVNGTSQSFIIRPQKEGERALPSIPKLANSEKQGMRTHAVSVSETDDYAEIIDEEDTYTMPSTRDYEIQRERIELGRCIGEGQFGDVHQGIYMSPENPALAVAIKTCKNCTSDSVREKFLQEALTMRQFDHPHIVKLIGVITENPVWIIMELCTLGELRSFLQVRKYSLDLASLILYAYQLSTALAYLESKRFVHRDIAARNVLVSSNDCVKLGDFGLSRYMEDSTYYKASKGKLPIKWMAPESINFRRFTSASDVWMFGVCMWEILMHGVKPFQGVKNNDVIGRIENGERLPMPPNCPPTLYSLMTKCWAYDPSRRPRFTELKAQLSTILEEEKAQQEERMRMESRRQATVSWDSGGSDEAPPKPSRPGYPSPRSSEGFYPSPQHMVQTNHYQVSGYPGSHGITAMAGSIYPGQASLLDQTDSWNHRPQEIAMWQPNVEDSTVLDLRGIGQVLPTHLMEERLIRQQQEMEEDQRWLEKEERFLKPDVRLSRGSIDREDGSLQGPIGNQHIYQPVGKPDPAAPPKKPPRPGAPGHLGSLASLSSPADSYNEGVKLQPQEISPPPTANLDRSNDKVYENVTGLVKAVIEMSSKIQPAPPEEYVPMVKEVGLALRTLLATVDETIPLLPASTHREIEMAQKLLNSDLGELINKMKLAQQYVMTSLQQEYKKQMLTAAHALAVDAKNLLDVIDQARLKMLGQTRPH
MRP1 act: MRP-1 activation; H69AR cells + doxorubicin, viability rescue, CellTiter-Glo; actives 0.61% (n = 140,000); viability increase, % at 10 µM;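 active means viability gain under doxorubicin at or above a set limit, the compound median plus 3 SD, cut at about 4.7% in these data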;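 further: MRP-1 overexpressing cells given doxorubicin 25 µM after compound pretreatment; 18-22 h compound pretreatment then 72 h with doxorubicin before readout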
LYP inh 2: LYP (human) phosphatase inhibition; recombinant LYP catalytic domain, DiFMUP fluorescence; inhibition, % at 2 µM; actives 0.21% (n = 96,000); AID 640;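 active means inhibition at 2 µM at or above a set limit, the screen mean plus 3 SD, cut at about 24% in these data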
FAK inh confirm: FAK (human) inhibition confirmed; shares compounds with FAK inh; FAK kinase biochemical inhibition assay; inhibition, % at 7 µM; actives 28% (n = 750); AID 794
Hits are given with their value; . = inactive; / = no result given. Unless noted, no stated cut-off is given here; in the data, active means inhibition above about 19%; inactive means the rest.

SMILES	MRP reversal	LYP act	PLAP act	FAK inh	MRP1 act	LYP inh 2	FAK inh confirm
COC(=O)c1ccccc1NC(=O)c1cccc(COc2ccccc2Cl)c1	/	.	.	23	.	.	.
CC(=O)N(/N=C1\Sc2ccccc2C1=O)c1cccc(C)c1	.	.	.	19	.	.	.
CCC(=O)Nc1ccccc1C(=O)OCC(=O)Nc1ccc(S(N)(=O)=O)cc1	.	.	.	.	.	.	/
Cn1c(SCC(=O)N2CCc3ccccc32)nnc1-c1ccc(S(=O)(=O)N2CCCC2)cc1	/	/	/	/	.	/	/
COc1ccc(N=Nc2nc3cc(Br)c(Br)cc3n2C)c(OC)c1	/	/	/	/	.	/	/
CCc1ccc(/C=C2\CN(CC)Cc3c2nc2ccccc2c3C(=O)O)cc1	/	.	.	51	.	.	.
O=C1c2cc(S(=O)(=O)NCCCO)ccc2-c2ccc(S(=O)(=O)NCCCO)cc21	.	.	.	.	.	.	/
Cc1ccc(C(=O)Nc2ccc([N+](=O)[O-])cn2)o1	/	/	/	/	.	/	/
Nc1nnnn1/N=C/c1ccccc1OCc1ccc(Cl)cc1Cl	/	.	.	29	.	.	.
Cc1ccc(NC(=O)CSc2nnc(-c3ccc(S(=O)(=O)N4CCCC4)cc3)o2)cc1C	.	.	.	.	.	.	/
Clc1ccccc1N/N=C/c1ccc2c(c1)OCO2	/	/	/	/	.	/	/
O=C(c1ccc2c(c1)OCO2)[C@@H]1[C@@H]2C(=O)N(C3CCCCC3)C(=O)[C@@H]2C2c3ccccc3C=CN21 (stereo not given in full)	.	.	.	.	.	.	/
O=C(COC(=O)C1CC2C=CC1C2)NCc1ccco1 (stereo not given)	.	.	.	30.1	.	.	.
CC(=O)c1ccc(NC(=O)c2ccc3nc(-c4ccco4)c(-c4ccco4)nc3c2)cc1	.	.	.	84.2	.	.	30.4
CCOC(=O)c1nnc(-c2ccc(C)cc2)nc1Oc1ccccc1Cl	/	.	.	.	.	.	/
C/C(=N\NC(=O)c1[nH]c2c([N+](=O)[O-])cc(C)cc2c1-c1ccccc1)c1cccnc1	.	.	.	19.7	.	.	.
CN1CCc2c(sc3ncn4nc(-c5ccccc5O)nc4c23)C1	.	.	.	23.2	.	.	27.9
O=C(Nc1ccc(-n2nncc2-c2ccco2)cc1)c1cccc(F)c1	.	.	.	.	.	.	/
COc1ccc(OC)c(NS(=O)(=O)Cc2ccccc2)c1	/	.	.	45.7	.	.	32.2
CCOc1ccc(N=C2NC(=O)S/C2=C\c2ccc(Cl)cc2)cc1	/	.	.	33	.	26	51
COC(=O)CNC(=O)C1(C)C=CCN1C(=O)c1ccccc1 (stereo not given)	/	/	/	/	.	/	/
Cc1ccc(S(=O)(=O)NC(=O)c2ccc(-c3ccc(-c4ccccc4)cc3)o2)c(C)c1	/	/	/	/	.	/	/
CCCCNC(=O)c1ccc2nc(-c3ccco3)c(-c3ccco3)nc2c1	/	/	.	/	.	/	/
O=C(NNC(=O)c1cc2cc3ccccc3nc2s1)c1cccc(C(F)(F)F)c1	/	.	.	24.9	.	.	.
COCCn1c(SCC(=O)NCc2ccco2)nnc1-c1c[nH]c2ccccc12	.	.	.	40.4	.	.	.
SMILES	MRP reversal	LYP act	PLAP act	FAK inh	MRP1 act	LYP inh 2	FAK inh confirm
COC(=O)C1=C(C)NC2=C(C(=O)CC(c3cccs3)C2)C1c1ccsc1 (stereo not given)	.	.	.	22.2	.	.	20.8
CCOc1cc(CNc2ccc(O)cc2)cc(Br)c1OCc1ccccc1F	/	.	.	22	.	.	.
CC(=O)c1ccc(NC(=O)C(=O)c2cn(CC(=O)N3CCCCC3)c3ccccc23)cc1	/	/	/	/	.	/	/
CC(=O)N1CCc2cc(S(=O)(=O)NCCC(=O)N3CCN(c4ccccn4)CC3)ccc21	.	.	.	32	.	.	.
Cc1c(Br)c([N+](=O)[O-])nn1CC(=O)Nc1c(C)n(C)n(-c2ccccc2)c1=O	/	/	/	/	.	/	/
COC(=O)c1[nH]c2ccc(C)cc2c1NC(=O)CN1CCCc2ccccc21	.	.	.	20	.	.	22
O=C(Nc1ccccc1)c1ccc2nc(-c3ccco3)c(-c3ccco3)nc2c1	.	.	.	20.5	.	.	.
CCOC(=O)Cc1[nH]nc2c1C(c1cc(OC)ccc1OC)C(C#N)=C(N)O2 (stereo not given)	.	.	.	25	.	.	.
O=C1C(Nc2ccccc2)=C(N2CCCCC2)C(=O)c2ccccc21	/	.	.	23	.	.	.
O=c1[nH]c2ccccc2n1CCCSc1cnc2ccccc2n1	.	.	.	42	.	.	.
Cc1n[nH]c(C)c1CCCOc1ccccc1	.	.	.	50.4	.	.	.
c1coc(-c2nc(-c3ccco3)c(-c3ccco3)nc2-c2ccco2)c1	.	.	.	99.4	.	.	.
Cc1nnc2n(Cc3ccccc3)c(=O)c3c4c(sc3n12)CN(Cc1ccccc1)CC4	.	/	.	/	/	/	/
C=CCn1c(SCC(=O)c2ccc(CNC(C)=O)o2)nc2scc(C3CC3)c2c1=O	.	.	.	27	.	.	.
CCOC(=O)c1cnc2c(-c3ccccc3)cnn2c1N	/	.	.	29.1	.	.	.
O=C(N/N=C/c1ccc(F)cc1)c1cc(-c2ccco2)nc2ccccc12	/	.	.	72	.	.	45
O=C1CCCN1CCCNc1ncnc2c1[nH]c1ccc(Cl)cc12	.	.	.	29	.	.	.
CCCN(CCC)C(=O)CSc1nc2n[nH]c(C)c2c(=N)n1-c1ccc(OC)cc1	/	.	/	22	.	.	.
O=C(c1cccs1)[C@@H]1[C@@H]2C(=O)N(Cc3ccc4c(c3)OCO4)C(=O)[C@@H]2C2c3ccccc3C=CN21 (stereo not given in full)	/	.	.	20	.	.	.
Cc1ccc(Cn2c(=N)c(C(=O)NCc3ccco3)cc3c(=O)n4ccccc4nc32)cc1	.	.	/	40	.	31	.
CCN1CCCC1CNc1ncnc2c1[nH]c1ccc(Cl)cc12 (stereo not given)	/	.	2.1	21	.	.	.
Cc1ccc(NC(=O)CCn2ccc([N+](=O)[O-])n2)nc1	/	/	/	/	.	/	/
O=C(OCc1cccc2ccccc12)c1ccc2c(=O)[nH]c(CN3CCOCC3)nc2c1	.	.	.	.	.	.	/
O=C(NCCc1ccccc1)c1ccc(Cl)nc1	.	.	/	.	.	.	/
O=C(c1cccc(C(=O)N2CCN(c3ncccn3)CC2)c1)N1CCN(c2ncccn2)CC1	.	.	.	.	.	.	/
SMILES	MRP reversal	LYP act	PLAP act	FAK inh	MRP1 act	LYP inh 2	FAK inh confirm
O=C(Nc1ccccc1C(=O)NCc1ccc(Cl)cc1)c1ccco1	.	.	.	27.3	.	.	.
CCN1C(=O)N/C(=C/c2cc(C)n(Cc3ccccc3)c2C)C1=O	/	/	/	/	.	/	/
c1coc(-c2nc3c4c5c(sc4ncn3n2)CCCC5)c1	.	.	.	.	.	.	/
Cc1cc(C)c(C)c(OC(=O)c2sc(Cl)nc2C)c1	/	/	/	/	.	/	/
Cc1ccccc1NC(=O)COc1nsnc1N1CCOCC1	.	.	.	.	.	.	/
CCCc1ccc(-c2cc(C(=O)Nc3ccc([N+](=O)[O-])cn3)c3ccccc3n2)cc1	/	/	/	/	.	/	/
CC(C)(C)c1ccc(C(=O)N2CCC(=O)N(C(CO)Cc3ccccc3)CC2)cc1 (stereo not given)	/	/	/	/	.	/	/

Screens: PubChem BioAssay, several laboratories
